Compound activity (PubChem)
Compounds with a hit are over-represented: about 2.3% of the library has one in this group of screens.
Tau FP inhib: blocks human tau fibril formation measured by polarization; P10636; K18 P301L tau heparin fibrillization, Alexa594 FP, 6 h; Potency, µM (series often up to 57.7 µM), without a hit: at the top dose activity, negative = inhibition, usual class: inhibitors; hit rate 0.39% among 280,000; AID 1468; note: potency is the fitted concentration of half-maximal effect; nearly all actives have a fitted effect of over 55% in size
Target sequence (P10636 561-689 P618L limits assumed): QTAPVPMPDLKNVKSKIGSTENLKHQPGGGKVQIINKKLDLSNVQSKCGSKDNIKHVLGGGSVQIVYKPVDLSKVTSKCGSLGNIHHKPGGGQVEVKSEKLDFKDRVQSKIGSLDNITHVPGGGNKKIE
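Recombinant K18 P301L […], labeled with Alexa 594 at 0.24 uM over 15 uM unlabeled; heparin inducer 20 uM final; 37 C, 6 hr; FP endpoint.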
Coupling enz: counter-screen for Giardia aldolase inhibitors: coupling enzyme system; hit rate 0.67% among 290,000; coupling enzyme system counterscreen, AmpLite Red fluorescence; activity change, negative = inhibition, % at 58.2 µM, hits read low; in the data active = activity change below about -30%
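Compounds tested against the coupling enzymes alone at 57.5 uM final; readout was AmpLite Red fluorescence (525/598 nm) after 20 min at RT.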
USP1 inh: blocks the human USP1/UAF1 deubiquitinase complex. O94782. recombinant USP1/UAF1, Ub-Rhodamine cleavage fluorescence. Potency, µM (top dose mostly 57.1 µM), for inactives: top-dose activity change, negative = inhibition, usual class: inhibitors. hit rate 0.23% among 390,000. AID 743255; note: potency is the fitted concentration of half-maximal effect; nearly all actives have a fitted effect of over 60% in size
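In this screen, compounds sit with the deubiquitinase complex (1nM) for 15 min at room temperature before Ub-Rho is added at 150nM final. Fluorescence rise is then followed for 6 reads every 60 seconds.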
Tau fluor cs: counter-screen for tau fibril formation inhibitors | hit rate 0.93% among 280,000 | AID 1463 | Potency, µM (doses to about 57.7 µM), inactives show top-dose activity change, negative = decrease | tau K18 P301L Alexa594 fluorescence, heparin fibrillization; note: potency is the fitted concentration of half-maximal effect; nearly all actives have a fitted effect of over 55% in size
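Human K18 P301L tau (15 uM unlabeled plus 0.24 uM Alexa 594-labeled, final) in 100 mM sodium acetate pH 7 was mixed with compound and 20 uM heparin and incubated 6 hr at 37 C.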
Tau ThT inhib: blocks human tau fibril formation measured by thioflavin T. Potency, µM (doses to about 57.4 µM), for inactives: at the highest dose activity, negative = inhibition, hits mostly inhibitors. P10636. hit rate 2.1% among 270,000. recombinant tau K18 P301L, heparin-induced fibrillization, ThT fluorescence; note: potency is the fitted concentration of half-maximal effect; nearly all actives have a fitted effect of over 55% in size
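Fibril formation assay: tau K18 P301L at 15 uM with trace Alexa 594 label, heparin inducer 20 uM, pH 7 sodium acetate buffer, 37 C for 6 hr; endpoint ThT signal.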
The depositor's hits bear a star; ? = inconclusive; . = not tested or not shown; [ ] = dose if it differs, or a comment. Unless noted, calls come from the whole dose curve; as a rule, active = well fitted curve in the direction sought with a large enough effect; inconclusive = small, poorly fitted or top-dose-only effect, or another doubt; inactive = no such curve, though single readings can be large; an effect the other way counts as inactive or inconclusive. % is set by controls: 0 for no effect and ±100 for the full control effect.

SMILES	Tau FP inhib	Coupling enz	USP1 inh	Tau fluor cs	Tau ThT inhib
CN1CC(O)C2=CC(=O)C(=O)C=C21 (stereo not drawn)	13µM*	.	.	5.6µM*[quencher]	3.2µM*
COc1ccc(OCC(O)CNC(=O)c2ccc(Br)cc2)cc1 (stereo not drawn)	3%	7	-11%	-1%	-10%
Cc1ccc2ncc(C(=O)NCc3ccccc3Cl)c(=O)n2c1	3%	.	?	1%	3%
CCNc1sc(C(=O)c2cccs2)c(N)c1C#N	?	6	0%	?	28µM*
COc1cc(/C=C/C(=O)c2ccc(C)c([N+](=O)[O-])c2)cc(OC)c1O	7%	0	-3%	?	6.3µM*
O=C(Nc1ccc(S(=O)(=O)N2CCCCC2)cc1)c1ccccc1Cl	1%	1	-7%	-25%	-14%
Fc1ccc2c(c1)-c1c(cnc3cc(-c4ccc(Cl)cc4)nn13)CO2	?	.	-15%	-15%	-18%
O=C(/C=C\c1ccc2c(c1)OCO2)NC1CC(=O)N(c2ccc(F)cc2)C1 (stereo not drawn)	-4%	.	1%	-3%	-2%
O=C(O)c1cc(=O)[nH]c2ccccc12	.	.	-8%	.	.
CCN(CC)c1nc2c(S(=O)(=O)c3cccc(Cl)c3)nnn2c2ccsc12	5%	.	7%	-21%	3%
COc1cccc2c1NC(C(=O)O)C1CC=CC21 (stereo not drawn)	?	-13	25µM*	?	16µM*
Cc1cc(Nc2cccc(C(F)(F)F)c2)nc2ccc(NC(=O)c3cccnc3)cc12	?	.	-25%	8.9µM*[quencher]	-17%
CN1C(=O)C2(c3ccccc31)N(c1cccc(C(F)(F)F)c1)C(=O)CS2(=O)=O (stereo not drawn)	-9%	.	-21%	-9%	-1%
CCOC(=O)C1=C(C)NC(SCc2cc(=O)[nH][nH]2)=C(C#N)C1c1cccs1 (stereo not drawn)	?	3	-22%	?	13µM*
Cn1cccc1/C=C1/SC(=S)N(CC(=O)O)C1=O	-3%	6	?	-12%	16µM*
O=c1cc(-c2ccc(F)cc2)nc(SCc2nc(-c3cccc(Cl)c3)no2)[nH]1	-17%	.	-16%	4%	13%
Cc1cc(C)c(C(=O)CSC2=NC(N)=C(C#N)C3(CCCCC3)C2C(N)=O)cc1C (stereo not drawn)	?	-2	-18%	?	28µM*
Cc1cc(C(=O)N/N=C/c2cc(Br)cc([N+](=O)[O-])c2O)c2ccccc2n1	?	0	-20%	?	7.9µM*
O=C(c1cccc([N+](=O)[O-])c1)N1CCN(CCc2ccncc2)CC1	0%	.	-1%	-4%	-2%
NC(=S)Nc1cccc2cnccc12	1%	1	-10%	2%	-9%
COc1ccc(N=C2NC(=O)S/C2=C\c2ccc(N(C)C)cc2)cc1	?	1	25µM*	?	1.1µM*
Cc1ccc(Nc2c3c(nc4nncn24)CCC3)cc1C	0%	.	-22%	-1%	-3%
Cn1ccnc1C(=O)c1ccc(NN)c([N+](=O)[O-])c1	-2%	0	-19%	?	22µM*
Cc1[nH]c(=O)c(C#N)cc1-c1ccc2nccn2c1	-5%	3	.	-2%	6%
CCCCCC(=O)Nc1nc(C)c(-c2csc(Nc3cc(Cl)ccc3OC)n2)s1	2%	-2	-13%	?	?
SMILES	Tau FP inhib	Coupling enz	USP1 inh	Tau fluor cs	Tau ThT inhib
O=C(NNc1nc(-c2ccccc2)cs1)c1ccco1	?	2	-17%	?	11µM*
CCOC(=O)c1sc(SCC(=O)Nc2ccc(N(C)C)cc2)nc1N	8%	-1	-20%	?	14µM*
COc1ccc(OC)c(C2=Nn3c(nnc3-c3cc(OC)ccc3OC)SC2)c1	.	1	.	.	.
Fc1ccc(-c2cc(-c3ccccc3)c3c(n2)-c2cc(F)ccc2OC3)cc1	?	.	-21%	-17%	0%
CN1CCc2c(sc(/N=C/c3c[nH]c4ccccc34)c2C(N)=O)C1	?	-18	?	?	10µM*
Cc1ccc(CNC(=O)C2CCCN(c3nnc(-n4c(C)ccc4C)s3)C2)cc1 (stereo not drawn)	-13%	.	-6%	-8%	?
COc1ccc(OCC(=O)Nc2nc3c(s2)CCCC3)cc1	.	.	-24%	.	.
C/C(=N\Nc1nc2ccccc2[nH]1)c1cc2ccccc2o1	?	-2	?	?	14µM*
Cc1ccccc1NC(=O)/C=C/c1ccc([N+](=O)[O-])s1	?	-1	-20%	?	13µM*
Nc1nc(N)c(S(=O)(=O)c2ccccc2)c(Nc2ccccc2)n1	?	.	-26%	-26%	9%
Cc1ccc(-c2ccc(=O)n(CC(=O)Nc3ccc(C)cc3Cl)n2)cc1	10%	.	-27%	-20%	1%
Cc1ccc(C(=O)NNC(=S)Nc2cccc3ccccc23)s1	?	1	-16%	-27%	13µM*
Cc1cc(C)cc(OC(=O)CS(=O)c2ccc(C(F)(F)F)cc2[N+](=O)[O-])c1 (stereo not drawn)	?	-27	-20%	?	13µM*
O=C(Nc1ccc(N2CCCCC2)cc1)c1ccc2ccccc2n1	15%	-3	-10%	?	13µM*
CCCC(=O)N1CCN(c2ccc(NC(=S)NC(=O)c3cccc(C)c3)cc2)CC1	-4%	0	-22%	?	8.9µM*
Cc1ccc(C)c(NC(=S)Nc2cccnc2)c1	4%	2	-20%	0%	-2%
CC#CCN1c2ccccc2[C@]23C[C@@H](C(=O)OC)N(S(=O)(=O)c4ccc(OC)cc4)C2=NC(C(=O)OC)=C(C(=O)OC)[C@H]13	6%[11.6 µM]	-6	.	-28%[11.6 µM]	-12%[11.5 µM]
COc1ccc2c(c1)c1c(c(=O)n(CCc3ccccc3)c(=O)n1Cc1ccc(F)cc1)n2C	1%	.	-6%	-11%	-3%
COc1ccc(-c2cc(C(=O)Nc3cc(C(F)(F)F)ccc3Cl)no2)cc1	-7%	.	-8%	-4%	-1%
O=C(CSc1nnc(NC(=O)C2CCC2)s1)Nc1ccc(N2CCOCC2)cc1	6%	-6	-8%	-29%	6.3µM*
Oc1c(Br)cc(Br)cc1C=NCc1ccc(F)cc1	?	-18	?	-7%	20µM*
Cc1cccc(NC(=S)N=Nc2c(O)n(CN3CCOCC3)c3ccccc23)c1C	-5%	-2	-11%	11µM*[quencher]	?
Cc1nc2cc(N=NC3=C(O)CCCC3=O)ccc2s1	-4%	-3	-3%	-26%	16µM*
